Compound activity deposited in PubChem BioAssay by National Center for Advancing Translational Sciences (NCATS).
SNCA expr inh – inhibitors of alpha-synuclein (SNCA) gene expression. HEK-293 SNCA-luciferase knock-in, luminescence, 24 h. Potency, µM (highest dose often 57.2 µM), for the others: at the top dose activity change, negative = inhibition, actives largely listed as inhibitors. 140,000 compounds, 0.17% hits;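 further: potency means the concentration at half of the fitted maximal effect; plate controls were DMSO cells for no effect and cell-free wells for full effect; nearly all actives have a fitted effect of over 45% in size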
SNCA viab count – cell viability loss counter-screen | HEK-293-SNCA-luc viability, GF-AFC fluorescence, 24 h | Potency, µM (series often up to 57.1 µM), for inactives: at the top dose activity change, negative = cytotoxicity, hits mostly cytotoxic | 150,000 compounds, 0.12% hits;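 further: potency means the concentration at half of the fitted maximal effect; 0% = DMSO-treated cells and -100% = medium-only wells without cells; nearly all actives have a fitted effect of over 30% in size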
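Cytotoxicity counterscreen: after 24 h compound treatment of genome-edited SNCA-luciferase HEK-293 cells, live-cell protease substrate GF-AFC read by fluorescence after 30 min; activity scaled between DMSO (0%) and medium-only (-100%), curves Hill-fitted.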
GPT2 inhibitor – inhibitors of human GPT2 alanine aminotransferase; Recombinant GPT2, coupled pyruvate oxidase/HRP Amplex Red fluorescence; 100,000 compounds, 0.25% hits; Q8TD30; Potency, µM (highest dose often 57.7 µM), for the others: top-dose activity change, negative = inhibition, hits mostly inhibitors; further: potency means the concentration at half of the fitted maximal effect; on the % scale 0 is the no-effect control and ±100 the full control effect; nearly all actives have a fitted effect of over 60% in size
Target sequence (Q8TD30 whole entry, looked up): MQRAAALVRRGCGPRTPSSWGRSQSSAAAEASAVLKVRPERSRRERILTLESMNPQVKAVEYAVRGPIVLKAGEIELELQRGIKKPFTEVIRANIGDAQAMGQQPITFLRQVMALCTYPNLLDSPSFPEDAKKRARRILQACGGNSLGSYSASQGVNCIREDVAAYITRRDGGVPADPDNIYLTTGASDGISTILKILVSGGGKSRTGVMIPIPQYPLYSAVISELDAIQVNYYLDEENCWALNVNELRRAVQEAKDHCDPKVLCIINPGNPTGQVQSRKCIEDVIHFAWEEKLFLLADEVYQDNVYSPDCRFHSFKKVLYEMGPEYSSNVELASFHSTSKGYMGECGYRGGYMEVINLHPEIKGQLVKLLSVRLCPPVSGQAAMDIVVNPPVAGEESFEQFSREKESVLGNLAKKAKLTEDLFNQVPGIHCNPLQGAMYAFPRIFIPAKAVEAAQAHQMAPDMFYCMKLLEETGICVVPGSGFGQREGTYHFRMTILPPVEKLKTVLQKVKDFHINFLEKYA
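Fluorescence read-out: pyruvate from GPT2 turnover coupled to pyruvate oxidase, HRP and Amplex Red (0.2mM ThPP, 0.2U/mL PO and HRP, 50uM Amplex final). Substrates 250uM a-KG, 2mM L-alanine; enzyme 10ng/uL; 30 min RT.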
GPT2 inh cnf – human alanine aminotransferase 2 inhibition, confirmatory; AID 1671187; 95 compounds, 90% hits; Potency, µM, usual class: inhibitors; GPT2 enzyme, coupled Amplex Red pyruvate fluorescence; shares compounds with GPT2 inhibitor
Numbers without * were called inactive; i = inactive; ? = inconclusive; . = no result given; [ ] = dose if it differs, or a comment. A selection: hits, their analogues and other compounds. The true share with any hit is near 0.32%. The call rests on the fitted dose curve; in most records, active means well fitted curve in the direction sought with a large enough effect; inconclusive means small, poorly fitted or top-dose-only effect, or another doubt; inactive means no such curve, though single readings can be large; an effect the other way counts as inactive or inconclusive.

SMILES	SNCA expr inh	SNCA viab count	GPT2 inhibitor	GPT2 inh cnf
CCS(=O)(=O)c1ncc(Cl)c(C(=O)Nc2c(C(=O)Nc3cccc(C)c3)oc3ccccc23)n1	19%	-6%	.	.
COc1ccccc1Nc1ccnc(N2CCC(C(=O)NCCc3ccc(Cl)cc3)CC2)n1	-8%	-3%	i	.
Cc1cc(Cl)ccc1NC(=O)CCn1ccn2nc3c(c2c1=O)CCCC3	-24%	-3%	i	.
CC(C)Cn1c(=O)c(C(=O)NCc2cccs2)nc2cccnc21	-5%[87.6 µM]	-6%[87.6 µM]	-13%[88.5 µM]	.
CC(C)c1nc2c(c(-c3ccc(O)cc3)n1)CCN(C(=O)C(C)(C)C)CC2	11%	0%	i	.
COc1ccc(-c2ccc3nc(-c4ccccc4)oc3c2)c(OC)c1OC	-11%	14%	-19%	.
CN(C)c1ccc2c(c1)CN(C(=O)c1cnccn1)CCO2	-15%	-14%	?	0.86*
COc1ccc(C(=O)NC2CCN(c3nccc(Nc4ccc(C)cc4)n3)CC2)cc1	16%	-27%	-5%	.
O=C(CC[C@H]1NC(=O)c2ccccc2NC1=O)NCCc1ccc(O)cc1	-17%	1%	-4%	.
Cc1ccc(-c2c(C(=O)NC3CCCCC3)nc3sccn23)cc1	-22%[87.6 µM]	-18%[87.6 µM]	0%[88.5 µM]	.
CS(=O)(=O)c1ncc(Cl)c(C(=O)Nc2c(C(=O)Nc3ccccc3)oc3ccccc23)n1	9%	-13%	.	.
C[C@@H]1CN(C(=O)c2cc(N3CCOCC3)cc3c2OCCN3C)C[C@H](C)O1	.	.	.	4.4*
CNS(=O)(=O)c1ccccc1Nc1nc(Nc2ccc(N3CCN(C)CC3)cc2OC)ncc1Br	.	?	?	2.7*
N#Cc1cccc(-c2c(C(=O)NCc3cccc(C(F)(F)F)c3)nc3sccn23)c1	?	-24%	1%	.
Cc1ccc(CNC(=O)c2nc(S(=O)(=O)Cc3ccc(C)cc3)ncc2Cl)cc1	7%	1%	.	.
Cc1nc(N2CCCC2)nc(N2CCC3(CC2)OCCCC3O)c1C (configuration not stated)	-3%	-15%	-23%	.
COc1ccc(-c2cc3c(=O)n(CCNC(=O)c4cccc5[nH]ccc45)ccn3n2)cc1	76%	-14%	i	.
COc1ccc(NC2CCCN(C(=O)C(=O)CC(C)C)C2)cc1OC (configuration not stated)	10%	-8%	22µM*	3.4*
CN(C)c1ccc2c(c1)CN(C(=O)c1cnn(C)c1)CCO2	-4%	3%	1µM*	0.69*
O=C(NCCCc1ccccc1)C1CCCN(c2nccc(Nc3ccccc3F)n2)C1 (configuration not stated)	11%	6%[12.5 µM]	-2%	.
CCNc1ncc(C(=O)N2CCCC(Nc3ccc(OC)cc3)C2)cn1 (configuration not stated)	5%	11%	i	.
COc1ccccc1Nc1ccnc(N2CCC(NC(=O)C(C)C)CC2)n1	7%	?	i	.
CC(C)Sc1ncc(Cl)c(C(=O)Nc2nnc(C(C)C)s2)n1	-24%	10%	.	.
O=C(Nc1ccc(F)cc1)c1ccc2c(c1)OCCN(C1CCC1)C2	57%[87.6 µM]	-16%[87.6 µM]	4%[88.5 µM]	.
CC(C)CNC(=O)c1cc(N2CCOCC2)cc2c1OCCN2C	.	.	.	2*
SMILES	SNCA expr inh	SNCA viab count	GPT2 inhibitor	GPT2 inh cnf
COc1cccc(-c2cccc(C(=O)N3CCCC3C(=O)N(C)C)c2)c1 (configuration not stated)	-19%	5%	i	.
COc1ccc(Nc2cc3c(cn2)NCCN(Cc2ccccc2)C3)cc1	?	?	?	5.6*
O=C(NCc1ccccc1F)c1nc2sccn2c1-c1ccncc1	4%	-7%	4%	.
O=c1c(-c2ccc(O)cc2)coc2cc(O[C@@H]3O[C@H](CO)[C@H](O)[C@H](O)[C@H]3O)ccc12	?	-17%	i	.
O=C(NC1CCCN(Cc2ccc(-c3cncnc3)cc2)C1)c1ccccc1Cl (configuration not stated)	-1%	9%[12.5 µM]	-2%	.
CCN(CC)c1ccc(NC(=O)CCn2ccn3nc4c(c3c2=O)CCCC4)c(C)c1	-29%	?	?	1.7*
